This is a sample that favours compounds with a hit; in the whole collection about 2.1% have one here.
Gli-Sufu antag: antagonists of Gli-Sufu signaling. inhibition, % at 5 µM. actives 0.74% (n = 340,000). AID 588413. Sufu-KO-LIGHT fibroblasts, Gli luciferase reporter luminescence;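 active = inhibition above about 55%, limit read from the data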;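 also: 0% = DMSO-treated cells and 100% = wells with medium but no cells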
aDG glyco act: alpha-DG glycosylation activation. Pro5-aDG cells, alpha-DG glycosylation AlphaScreen (IIH6); 0% Pro5, 100% B10-LARGE cell signal. activation, % at 10 µM. actives 0.22% (n = 360,000). AID 624168;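 active = activation of at least 8% versus controls, or a plate z-score of at least 8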;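 also: Pro5 are CHO cells carrying HIG-tagged alpha-DG that lacks glycosylation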
GalR3 antag: blocks the human galanin receptor 3 | inhibition, % at 3 µM | HEK293 GalR3-CNG cAMP membrane potential fluorescence; galR3 body fused to GalR1 C-terminus | AID 651719 | actives 0.44% (n = 360,000) | O60755;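 active = inhibition above the screen-wide average plus 3 SD, cut at about 13% in these data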;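 also: forskolin and galanin both at EC90 stimulate the cells; cAMP rise reported by CNG channel membrane potential dye signal; 0% = forskolin plus galanin with DMSO and 100% = forskolin alone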
Target sequence (O60755 1-299 limits assumed): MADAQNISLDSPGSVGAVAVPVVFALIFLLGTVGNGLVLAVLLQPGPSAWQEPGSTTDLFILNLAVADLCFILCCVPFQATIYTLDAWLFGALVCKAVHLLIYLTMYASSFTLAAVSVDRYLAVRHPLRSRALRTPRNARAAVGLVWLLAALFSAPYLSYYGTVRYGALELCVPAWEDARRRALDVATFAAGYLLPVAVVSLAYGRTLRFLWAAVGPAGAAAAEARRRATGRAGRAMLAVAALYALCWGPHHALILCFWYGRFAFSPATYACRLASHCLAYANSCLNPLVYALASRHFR
Env fusion inh: blocks HIV Env-driven cell-cell fusion | HeLa-JRFL Env/CEM21 cell fusion, luciferase | inhibition, % at 12.3 µM | actives 1.1% (n = 360,000) | AID 651610;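 active = mean replicate inhibition score of at least 50 and every replicate individually at or above 50; inconclusive = only one of the two criteria met; inactive = mean below 50 and not all replicates reaching 50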;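 also: 0% = plate neutral controls and 100% = maraviroc near 300 nM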
COUP-TFII inh: NR2F2 (human) inhibition, primary screen | P24468 | HEK293T NGFI-A luciferase reporter, luminescence | inhibition, % at 8.6 µM | actives 0.7% (n = 370,000) | AID 686940;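 active = inhibition above a per-plate cutoff, mean inhibition of test wells between control levels plus 3 SD, cut at about 38% in these data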;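 also: cells cotransfected with COUP-TFII expression vector driving the NGFI-A reporter; 0% = median of COUP-TF2 test wells and 100% = reporter-only cells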
Target sequence (P24468 whole entry, looked up): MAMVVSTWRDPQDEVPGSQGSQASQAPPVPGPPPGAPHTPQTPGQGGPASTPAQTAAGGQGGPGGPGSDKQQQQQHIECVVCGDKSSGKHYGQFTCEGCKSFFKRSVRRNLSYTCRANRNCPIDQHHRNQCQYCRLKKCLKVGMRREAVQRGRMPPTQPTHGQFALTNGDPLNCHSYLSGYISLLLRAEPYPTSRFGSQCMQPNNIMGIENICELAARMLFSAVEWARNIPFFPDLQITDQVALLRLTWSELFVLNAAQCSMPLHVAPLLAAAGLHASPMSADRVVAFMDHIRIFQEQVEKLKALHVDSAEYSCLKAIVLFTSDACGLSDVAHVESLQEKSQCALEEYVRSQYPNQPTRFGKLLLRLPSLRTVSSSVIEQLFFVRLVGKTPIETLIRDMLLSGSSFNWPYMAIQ
GalR3 antag conf: GalR3 (human) antagonism, confirmation; shares compounds with GalR3 antag; HEK293 GalR3 CNG cAMP biosensor, membrane potential fluorescence; galR3 fused to GalR1 carboxy tail; challenged with forskolin and galanin at EC90; actives 59% (n = 1,600); AID 652245; inhibition, % at 3 µM;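 active = inhibition above the primary screen's cutoff, the mean inhibition of all screened compounds plus 3 SD, cut at about 13% in these data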;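 also: 0% = forskolin plus galanin and 100% = forskolin alone with DMSO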
HEK-CNG parental: parental cell agonism counter-screen for GalR3 antagonists; shares compounds with GalR3 antag; HEK293-CNG parental cells, cAMP membrane potential fluorescence; normalised: DMSO wells 0%, forskolin wells 100%; activation, % at 3 µM; actives 10% (n = 1,600); AID 652268; in the data active = activation above about 1.3%
VP16 Luc counter: counter-screen for COUP-TFII antagonists: inhibitors of VP16; actives 25% (n = 2,500); HEK293 Gal4-VP16 luciferase reporter, luminescence; inhibition, % at 8.5 µM; shares compounds with COUP-TFII inh; in the data active = inhibition above about 13%
COUP-TFII conf: COUP-TFII (NR2F2) inhibition, confirmation assay; HEK293 NGFI-A luciferase reporter, luminescence; AID 687008; actives 45% (n = 2,500); shares compounds with COUP-TFII inh; inhibition, % at 8.5 µM;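 active = mean inhibition over three repeats above a set limit taken from the earlier primary screen, cut at about 38% in these data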;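 also: 100% = cells given the luciferase reporter alone without the COUP-TF2 vector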
* marks the source's active call; other numbers are inactive results; ? = inconclusive; . = not tested or not shown; [ ] = remark or other dose.

SMILES	Gli-Sufu antag	aDG glyco act	GalR3 antag	Env fusion inh	COUP-TFII inh	GalR3 antag conf	HEK-CNG parental	VP16 Luc counter	COUP-TFII conf
COc1cccc(C(C)(O)c2nc(-c3ccc(N(C)C)cc3)cs2)c1 (configuration not stated)	.	0.6	95.8*	47.6	54.7*	101.4*	-0.7	-21.5	34.5
CCN1/C(=C/c2ccc3cc(C)ccc3[n+]2CC)Sc2cc(C)ccc21	90.2*	2.5	49.7*	46.4	63.4*	61.7*	6.2*	8.6	53.2*
CCOCCCNC(=S)N1CCN(c2nc(-c3ccc(F)cc3)cs2)CC1	20.7	0.4	36.8*	?	59.2*	88.0*	-1.0	-6.0	41.5*
COc1ccc(-c2cc(N)n(S(=O)(=O)c3c(F)c(F)c(F)c(F)c3F)n2)cc1OC	10.1	-0.5	53.9*	.	-15.6	59.7*	1.0	.	.
COC(=O)C1(C(=O)OC)C[C@H](c2ccc(OC)cc2)N(Cc2ccccc2OC)[C@@H]1c1ccc(OC)cc1	.	-0.2	-0.8	38.5	0.6	.	.	.	.
CS(=O)(=O)N(CC(=O)N1CCCCCC1)c1ccc(Cl)cc1	11.6	0.0	-1.3	-34.1	12.9	.	.	.	.
CCNC(=O)C[C@@H]1CC[C@H]2[C@H](COc3ccc(NC(=O)Nc4ccc(Cl)cc4)cc3C(=O)N2C)O1	.	.	.	24.5[16.7 µM]	.	.	.	.	.
CN(C)c1ccc2c(c1)[C@@H]1C[C@@H](CC(=O)NCCN3CCCCC3)O[C@H](CO)[C@@H]1O2	.	.	.	-7.0[16.7 µM]	.	.	.	.	.
Cc1cc(C(=O)OCC(=O)N2CC(C)OC(C)C2)c2ccccc2n1 (configuration not stated)	-3.5	0.2	0.0	6.4	-1.8	.	.	.	.
O=C1c2cccc(OCc3ccc(F)cc3)c2CCN1Cc1ccc(F)cc1	35.2	1.5	19.6*	50.7	57.8*	38.3*	0.4	0.8	43.5*
O=C1C=C(c2c(O)ccc3ccccc23)c2ccccc2C1=O	1.6	-0.2	22.8*	13.0	57.8*	81.7*	-4.6	21.1*	43.0*
CC1CCN(c2ncnc3ccccc23)CC1	20.8	2.5	73.4*	33.2	45.1*	7.8	-1.0	-0.8	17.3
COc1cc(CC2COC(=O)C2(O)Cc2ccc(O)c(OC)c2)ccc1O (configuration not stated)	17.4	0.5	48.1*	.	52.5*	9.2	0.0	-2.4	25.3
O=C(c1ccccc1)c1ccc(Cn2cc(-c3ccccc3)nn2)cc1	22.7	4.5*	24.8*	-0.9	38.2*	56.2*	0.0	-79.0	10.3
CC[C@@H]1CCC[C@@H](O)[C@@H](C)C(=O)O[C@H](C)[C@@H](C)C/C=C(C)/C(OC)=C\C(=O)N(C)C([C@@H](C)CC)C(=O)N(C)[C@@H](C(C)C)C(=O)N(C)[C@@H](COC)C(=O)N2CCC[C@H]2C(=O)N(C)[C@@H](C(C)C)C(=O)N2CCC[C@H]2C(=O)O1 (some centres not stated)	.	-0.1	100.5*	19.6	82.8*	115.3*	-1.2	13.8*	82.0*
COc1cc(CCC(=O)OCC(=O)Nc2sccc2C(N)=O)cc(OC)c1OC	-2.3	1.9	92.6*	.	38.6*	102.0*	-0.5	-4.2	20.6
COc1ccc(-n2c(-c3ccc(Cl)cc3)c[n+]3c2CCCCC3)cc1	.	-0.1	-5.3	-7.4	28.6	.	.	.	.
Cc1ccc(CCNc2ncnc(Cl)c2N)cc1	10.7	4.1	103.9*	3.9	63.9*	104.1*	-0.1	-68.5	49.0*
CN(C)CC(=O)Nc1ccc2c(c1)[C@@H]1C[C@@H](CC(=O)NCC3CC3)O[C@@H](CO)[C@@H]1O2	.	.	.	-14.4[16.7 µM]	.	.	.	.	.
O=S(=O)(c1ccccc1)N1CCC(O)(CSc2ccc(F)cc2)CC1	16.8	0.8	72.5*	31.7	40.5*	44.1*	-0.9	2.1	27.0
CCCCC(=O)NC(c1ccc(OC)cc1)c1ccc2cccnc2c1O (configuration not stated)	.	0.1	-5.4	31.3	12.1	.	.	.	.
O=C(Nc1ccc(F)cc1)c1ccc2ncsc2c1	-53.4	0.2	-9.9	-37.3	-29.9	.	.	.	.
C[C@H](CO)N1C[C@H](C)[C@H](CN(C)S(=O)(=O)c2cccc(F)c2)Oc2cc(C#CCN(C)C)ccc2S1(=O)=O	.	.	.	-12.8[16.7 µM]	.	.	.	.	.
CC(=O)c1cccc(NS(=O)(=O)c2ccc(C(=O)Nc3ccccc3)cc2)c1	31.5	0.3	55.6*	12.5	49.2*	71.0*	-0.4	12.2	48.3*
O=C(Nc1ccncc1)Nc1ccc(F)cc1F	13.5	-0.1	-6.4	.	-5.0	.	.	.	.
SMILES	Gli-Sufu antag	aDG glyco act	GalR3 antag	Env fusion inh	COUP-TFII inh	GalR3 antag conf	HEK-CNG parental	VP16 Luc counter	COUP-TFII conf
CNC(=O)C1CCC(=O)N1Cc1ccccc1Cl (configuration not stated)	2.8	-0.2	-5.0	-11.3	19.9	.	.	.	.
COc1ccc(NC(=O)Nc2ccc3c(c2)C(=O)N([C@@H](C)CO)C[C@H](C)[C@@H](CN(C)Cc2ccc(C(=O)O)cc2)OCCCC[C@@H](C)O3)cc1	.	.	.	-27.5[16.7 µM]	.	.	.	.	.
C[C@@H]1CN([C@@H](C)CO)S(=O)(=O)c2ccc(-c3ccc(F)cc3)cc2O[C@H]1CN(C)C(=O)C1CC1	.	.	.	0.6[16.7 µM]	.	.	.	.	.
Cc1cc(C(=O)CSc2nc3ccccc3[nH]2)c(C)n1CC1CCCO1 (configuration not stated)	42.8	0.0	109.7*	12.5	80.3*	4.8	-0.2	33.6*	87.7*
CC(=O)N1c2ccc(S(=O)(=O)N3CCC(C(=O)Nc4cccc(C)n4)CC3)cc2CC1C (configuration not stated)	52.5	-0.1	51.4*	13.1	54.1*	93.7*	-0.5	6.7	54.2*
O=C(Nc1ccc(Oc2cccnc2)nc1)c1ccc(C(F)(F)F)cc1	3.5	0.4	76.7*	-4.4	66.0*	61.4*	-0.3	2.2	38.5*
Nc1cc(-c2ccc(Br)cc2)nn1Cc1ccccc1	-23.0	0.9	60.5*	22.1	37.4*	103.3*	-1.5	-67.0	10.3
Cc1nc(SCc2nc3ccc(Cl)cc3[nH]2)c2oc3ccccc3c2n1	7.1	0.3	8.5	1.4	3.9	.	.	.	.
O=C1[C@H](Cc2ccccc2)NCC=CC[C@H](c2ccc(Cl)cc2)N1Cc1ccccc1	5.4	0.3	-7.9	38.7	14.3	.	.	.	.
CN(C(=O)c1cccc(NC(=O)Cc2ccc(NC(=O)C3CCCN(C(=O)CCc4ccccc4)C3)cc2)c1)C1CC1 (configuration not stated)	11.1	0.3	-2.0	3.4	10.3	.	.	.	.
CN(C)S(=O)(=O)N1CCC(Oc2cccc(C(=O)NC3CCCCCC3)c2)CC1	46.8	3.0	28.9*	29.4	63.3*	99.9*	-0.3	4.9	66.3*

Screens (PubChem BioAssay)
